# Laboratory results from ChEMBL document CHEMBL3433997, “St. Jude Leishmania screening dataset” (2016).
# Target: Solute carrier family 2, facilitated glucose transporter member 1 (Homo sapiens) (UniProt P11166)
# Experiment: ST_JUDE_LEISH: Cytotoxicity at 2uM final concentration against transgenic Leishmania Mexicana promastigotes LmGLUT1 that are glucose transport deficient and complemented with the human glucose transporter GLUT1. Activity is measured by DNA content using SYBR green in vitro
# Format: functional
# Solute carrier family 2, facilitated glucose transporter member 1 (Homo sapiens), sequence (P11166 whole entry): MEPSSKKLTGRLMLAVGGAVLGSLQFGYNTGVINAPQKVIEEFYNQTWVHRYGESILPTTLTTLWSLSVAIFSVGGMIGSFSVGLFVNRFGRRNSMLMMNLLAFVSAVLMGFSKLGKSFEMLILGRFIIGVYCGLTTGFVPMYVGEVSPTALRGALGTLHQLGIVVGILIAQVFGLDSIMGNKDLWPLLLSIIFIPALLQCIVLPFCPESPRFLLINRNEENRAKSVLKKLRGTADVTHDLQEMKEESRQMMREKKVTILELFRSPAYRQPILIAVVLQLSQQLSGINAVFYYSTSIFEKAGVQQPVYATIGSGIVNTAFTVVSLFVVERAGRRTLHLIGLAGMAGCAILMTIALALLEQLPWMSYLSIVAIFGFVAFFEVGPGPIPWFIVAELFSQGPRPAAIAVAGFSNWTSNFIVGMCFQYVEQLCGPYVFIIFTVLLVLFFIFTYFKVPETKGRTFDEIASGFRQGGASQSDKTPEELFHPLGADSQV
row,SMILES,inhibition
1,Nc1c2c(nc3ccc(NC(=O)c4ccccc4)cc13)CCCC2,3.15%
2,O=C(NC1CCN(c2ccnc(Nc3ccc(F)cc3)n2)C1)c1cc2ccccc2s1 (stereo not given),0.69%
3,CN1CCC(NCc2ccc(-c3ccc(S(=O)(=O)NC4CCC4)s3)cc2)CC1,3.46%
4,CCCNC(=O)C1Cc2c([nH]c3cc(Br)ccc23)C2(CCN(CCc3ccccc3)CC2)N1 (stereo not given),2.03%
5,CCCCNC(=O)[C@H](Cc1ccccc1)NC(=O)c1ccc(O)c(-c2ccc(Cl)c(Cl)c2)c1,6.46%
6,CC(=O)c1ccc(-c2ccccc2)s1,2.16%
7,COc1ccc(CCN(C)CCCOc2ccc(NC(=O)c3cccc4c(=O)c5ccccc5[nH]c34)cc2)cc1OC,5.62%
8,CC1(C)N=C(N)N=C(N)N1OCCCc1ccccc1,1.22%
9,CC(C)NCc1cccc(-c2ccc(NC(=O)c3ccc(F)cc3)cc2)c1,3.19%
10,Cc1ccc2c(Cl)c(C(=O)N3CCCc4ccccc43)sc2c1,5.28%
11,CC(C)c1ccc(Cn2cc(-c3ccncc3)c3cc(OCc4ccccc4)ccc32)cc1,0.76%
12,O=C(NCCc1ccc(Cl)c(Cl)c1)C1CCCN(C(=O)c2ccc(O)c(-c3ccc(Cl)c(Cl)c3)c2)C1 (stereo not given),1.33%
13,Nc1cccc(CNCc2cccc(-c3cccc(-c4nc5cc(F)ccc5[nH]4)c3)c2)c1,0.35%
14,CN1CCN(c2nsc3ccc(-c4ccc(NC(=O)Nc5cc(C(F)(F)F)ccc5F)cc4)cc23)CC1,5.16%
15,COc1ccc(CNCCCCCCCNCc2ccc(Cl)c(Cl)c2)cc1Cl,5.86%
16,CC(C)COc1ccc(Cl)cc1Cc1nc(-c2nc3ccc(CN4CCCC4)cc3[nH]2)co1,2.58%
17,CCC[C@@H]([C@@H](CC1CCCCC1)C(=O)N[C@@H](CCOC(=O)NCC)C(=O)Nc1nccs1)N(O)C=O,8.61%
18,Oc1cc(-c2nc(-c3ccccc3)[nH]c2-c2ccncc2)ccc1Cl,4.1%
19,CC(=O)c1c(Cc2ccccc2Cl)c[nH]c1C,4.46%
20,CCOC(=O)c1ccc(NC(=O)NC2CCN(CCCCCNC(=O)/C=C/c3ccc(Cl)c(Cl)c3)C2)cc1 (stereo not given),2.05%

row,SMILES,inhibition
1,O=C(Nc1ccc(OC2CCN(Cc3ccsc3)CC2)c(Cl)c1)c1ccco1,2.93%
2,Oc1ccc2[nH]c(-c3ccc(OC(F)(F)F)cc3)nc2c1CNC1CCCC1,2.65%
3,CS(=O)(=O)Nc1ccc2c(C3CCN(CCC4CCN(C(=O)/C=C/c5ccc(Cl)c(Cl)c5)CC4)CC3)c[nH]c2c1,4.12%
4,CC(C)c1ccc(NC(=O)c2ccc(C(=O)NC3CCN(Cc4ccccc4)CC3)cc2)cc1,1.09%
5,Cc1nc(N)nc(N)c1-c1ccc(Br)cc1,9.9%
6,CCC(NC(=O)c1ccccc1NC(=O)c1ccc(C)cc1)C(=O)OC (stereo not given),-0.5%
7,COc1cccc(NC(=O)N2CCOC(CCN3CCC4(CCc5ccccc54)CC3)(c3ccc(Cl)c(Cl)c3)C2)c1 (stereo not given),7.21%
8,CC(C)C1CCc2nc(N)nc(N)c2C1 (stereo not given),2.52%
9,Nc1nc(N)c2c3c(ccc2n1)NCCC3,-0.04%
10,CNc1ccc(CNCc2cccc(-c3ccc(-c4nc5ccccc5[nH]4)s3)c2)cc1,1.37%
11,N#CC(c1ccc(Cl)cc1)c1ccc2c(C(F)(F)F)cc(C(F)(F)F)nc2n1 (stereo not given),2.34%
12,O=S(=O)(c1ccccc1)n1ccc2cc(Nc3ncnc4cc(C#C[C@H]5CCCN5)sc34)ccc21,2.91%
13,Oc1cc(Nc2ccnc3cc(I)ccc23)ccc1F,1.98%
14,Cc1ccc(Nc2nc(C)cc(Nc3cccc(NS(C)(=O)=O)c3)n2)cc1,11.5%
15,Cc1ccc(S(=O)(=O)N(CCCNCc2cccc(O)c2)c2ccccc2)cc1,9.85%
16,CC[C@@]1(O)C(=O)OCc2c1cc1n(c2=O)Cc2c-1nc1cc3c(cc1c2CN1CCN(C)CC1)OCCO3,7.46%
17,Cc1cc(S(=O)(=O)N2CCCCC(c3ccc(C(F)(F)F)cc3)=N2)c(Cl)cc1Cl,3.58%
18,COc1ccc2c(NN=CC=Cc3ccccc3)ccnc2c1,9.5%
19,Cc1ccc(O)cc1Nc1ccnc2cc(-c3cccc(CNCCS(C)(=O)=O)c3)ccc12,1.09%
20,COc1ccc(-c2ccc(NC(=O)c3ccc(C#N)cc3)cc2)cc1CNC(C)C,4.24%

# Target: Hexose transporter 1 (Plasmodium falciparum) (UniProt O97467)
# Experiment: ST_JUDE_LEISH: Cytotoxicity at 2uM final concentration against transgenic Leishmania Mexicana promastigotes LmPfHT that are glucose transport deficient and complemented with the Plasmodium falciparum hexose transporter. Activity is measured by DNA content using SYBR green in vitro
# Format: functional
row,SMILES,inhibition
1,Nc1c2c(nc3ccc(NC(=O)c4ccccc4)cc13)CCCC2,2.68%
2,O=C(NC1CCN(c2ccnc(Nc3ccc(F)cc3)n2)C1)c1cc2ccccc2s1 (stereo not given),1.57%
3,CN1CCC(NCc2ccc(-c3ccc(S(=O)(=O)NC4CCC4)s3)cc2)CC1,1.25%
4,CCCNC(=O)C1Cc2c([nH]c3cc(Br)ccc23)C2(CCN(CCc3ccccc3)CC2)N1 (stereo not given),1.9%
5,CCCCNC(=O)[C@H](Cc1ccccc1)NC(=O)c1ccc(O)c(-c2ccc(Cl)c(Cl)c2)c1,2.06%
6,CC(=O)c1ccc(-c2ccccc2)s1,3.72%
7,COc1ccc(CCN(C)CCCOc2ccc(NC(=O)c3cccc4c(=O)c5ccccc5[nH]c34)cc2)cc1OC,2.58%
8,CC1(C)N=C(N)N=C(N)N1OCCCc1ccccc1,2.68%
9,CC(C)NCc1cccc(-c2ccc(NC(=O)c3ccc(F)cc3)cc2)c1,3.2%
10,Cc1ccc2c(Cl)c(C(=O)N3CCCc4ccccc43)sc2c1,3.86%
11,CC(C)c1ccc(Cn2cc(-c3ccncc3)c3cc(OCc4ccccc4)ccc32)cc1,0.58%
12,O=C(NCCc1ccc(Cl)c(Cl)c1)C1CCCN(C(=O)c2ccc(O)c(-c3ccc(Cl)c(Cl)c3)c2)C1 (stereo not given),2.53%
13,Nc1cccc(CNCc2cccc(-c3cccc(-c4nc5cc(F)ccc5[nH]4)c3)c2)c1,0.35%
14,CN1CCN(c2nsc3ccc(-c4ccc(NC(=O)Nc5cc(C(F)(F)F)ccc5F)cc4)cc23)CC1,1.74%
15,COc1ccc(CNCCCCCCCNCc2ccc(Cl)c(Cl)c2)cc1Cl,4.67%
16,CC(C)COc1ccc(Cl)cc1Cc1nc(-c2nc3ccc(CN4CCCC4)cc3[nH]2)co1,3.58%
17,CCC[C@@H]([C@@H](CC1CCCCC1)C(=O)N[C@@H](CCOC(=O)NCC)C(=O)Nc1nccs1)N(O)C=O,10.3%
18,Oc1cc(-c2nc(-c3ccccc3)[nH]c2-c2ccncc2)ccc1Cl,1.67%
19,CC(=O)c1c(Cc2ccccc2Cl)c[nH]c1C,3.16%
20,CCOC(=O)c1ccc(NC(=O)NC2CCN(CCCCCNC(=O)/C=C/c3ccc(Cl)c(Cl)c3)C2)cc1 (stereo not given),0%

row,SMILES,inhibition
1,O=C(Nc1ccc(OC2CCN(Cc3ccsc3)CC2)c(Cl)c1)c1ccco1,5.95%
2,Oc1ccc2[nH]c(-c3ccc(OC(F)(F)F)cc3)nc2c1CNC1CCCC1,3.35%
3,CS(=O)(=O)Nc1ccc2c(C3CCN(CCC4CCN(C(=O)/C=C/c5ccc(Cl)c(Cl)c5)CC4)CC3)c[nH]c2c1,3.65%
4,CC(C)c1ccc(NC(=O)c2ccc(C(=O)NC3CCN(Cc4ccccc4)CC3)cc2)cc1,2.91%
5,Cc1nc(N)nc(N)c1-c1ccc(Br)cc1,8.21%
6,CCC(NC(=O)c1ccccc1NC(=O)c1ccc(C)cc1)C(=O)OC (stereo not given),0.91%
7,COc1cccc(NC(=O)N2CCOC(CCN3CCC4(CCc5ccccc54)CC3)(c3ccc(Cl)c(Cl)c3)C2)c1 (stereo not given),8%
8,CC(C)C1CCc2nc(N)nc(N)c2C1 (stereo not given),4.4%
9,Nc1nc(N)c2c3c(ccc2n1)NCCC3,0.47%
10,CNc1ccc(CNCc2cccc(-c3ccc(-c4nc5ccccc5[nH]4)s3)c2)cc1,1.02%
11,N#CC(c1ccc(Cl)cc1)c1ccc2c(C(F)(F)F)cc(C(F)(F)F)nc2n1 (stereo not given),2.87%
12,O=S(=O)(c1ccccc1)n1ccc2cc(Nc3ncnc4cc(C#C[C@H]5CCCN5)sc34)ccc21,2.14%
13,Oc1cc(Nc2ccnc3cc(I)ccc23)ccc1F,-0.07%
14,Cc1ccc(Nc2nc(C)cc(Nc3cccc(NS(C)(=O)=O)c3)n2)cc1,12.5%
15,Cc1ccc(S(=O)(=O)N(CCCNCc2cccc(O)c2)c2ccccc2)cc1,6.1%
16,CC[C@@]1(O)C(=O)OCc2c1cc1n(c2=O)Cc2c-1nc1cc3c(cc1c2CN1CCN(C)CC1)OCCO3,15%
17,Cc1cc(S(=O)(=O)N2CCCCC(c3ccc(C(F)(F)F)cc3)=N2)c(Cl)cc1Cl,4.02%
18,COc1ccc2c(NN=CC=Cc3ccccc3)ccnc2c1,6.81%
19,Cc1ccc(O)cc1Nc1ccnc2cc(-c3cccc(CNCCS(C)(=O)=O)c3)ccc12,0.12%
20,COc1ccc(-c2ccc(NC(=O)c3ccc(C#N)cc3)cc2)cc1CNC(C)C,3.24%
